Counter-ions that a name gives are not always drawn.
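Also: flow cytometry read-out as median GFP intensity of gated cells, compounds added 30 min before Hh-conditioned or mock medium, mock-treated cells serving as unstimulated baseline.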

For this assay, the system named is Drosophila S2 cl14 SmoIP sensor cells. Kind of assay: normalized SmoIP GFP fluorescence (untreated unstimulated = 0%, untreated Hh-stimulated = 100%); higher = more Smo activation sensor fluorescence. The settings on record: stimulation: mock conditioned medium (-Hh); compound concentration: 2 uM; 24 h.
As to `COC(=O)N[C@H](C(=O)N[C@@H](Cc1ccccc1)[C@@H](O)CN(Cc1ccc(-c2ccccn2)cc1)NC(=O)[C@@H](NC(=O)OC)C(C)(C)C)C(C)(C)C` [Atazanavir], the “normalized SmoIP GFP fluorescence” value is -0.0496%. With `COc1cc(Nc2nc3ccccc3nc2NS(=O)(=O)c2ccc(NC(=O)c3ccc(C)c(OC)c3)cc2)cc(OC)c1`, the “normalized SmoIP GFP fluorescence” value was 5.66%. To `C[C@]12CCC3=C4CCC(=O)C=C4CC[C@H]3[C@@H]1CC[C@@]2(O)CC#N` [Dienogest] belongs 10.2%; to `C=CC(=O)Nc1cccc(Oc2nc(Nc3ccc(N4CCN(C)CC4)cc3)ncc2Cl)c1`, 11%. With `C[C@]12CC[C@@H]3c4ccc(O)cc4C[C@@H](CCCCCCCCC[S+]([O-])CCCC(F)(F)C(F)(F)F)[C@H]3[C@@H]1CC[C@@H]2O` (stereo partly specified) [Fulvestrant], the “normalized SmoIP GFP fluorescence” value stood at 12.4%. To `c1cnc2cc3c(cc2n1)[C@@H]1CNC[C@H]3C1` [Varenicline-tartrate] belongs 2.97%; to `Nc1ncn([C@H]2C[C@H](O)[C@@H](CO)O2)c(=O)n1` [Decitabine], 25.6%; to `Cc1nc(C(=O)NCC(=O)O)c(O)c2ccc(Oc3ccccc3)cc12`, 11%.

In the case of `COc1nc(C)cnc1NS(=O)(=O)c1cccnc1-c1ccc(-c2nnco2)cc1` [Zibotentan(ZD4054)], the “normalized SmoIP GFP fluorescence” value was -1.13%. Consider `O=c1cc(-c2cccc3c2Sc2ccccc2S3)oc(N2CCOCC2)c1`, for which the “normalized SmoIP GFP fluorescence” value is 2.43%. As to `CCN(CC)CC(=O)Nc1c(C)cccc1C` [Lidocaine], the “normalized SmoIP GFP fluorescence” value came out at 2.97%. To `c1cn2cc(-c3ccc4cn[nH]c4c3)nc(Nc3ccc(N4CCOCC4)cc3)c2n1` belongs 2.97%.

Regarding `C#CCC(Cc1cnc2nc(N)nc(N)c2n1)c1ccc(C(=O)N[C@@H](CCC(=O)O)C(=O)O)cc1` (stereo partly specified) [Pralatrexate(Folotyn)], the “normalized SmoIP GFP fluorescence” value was 13.3%. To `Cc1cc(NC(=O)Nc2ccc(N(C)C)cc2)c2cc(F)cc(F)c2n1` belongs 24.9%; to `CCOc1ccn(-c2ccc(F)cc2)c(=O)c1C(=O)Nc1ccc(Oc2ccnc(N)c2Cl)c(F)c1`, -5.22%. For the compound `O=C(Nc1c[nH]nc1-c1nc2ccc(CN3CCOCC3)cc2[nH]1)NC1CC1`, the “normalized SmoIP GFP fluorescence” value came out at 94.8%. With `CC1=C(C(=O)Nc2cc3cn[nH]c3cc2F)C(c2ccc(C(F)(F)F)cc2)CC(=O)N1` (stereo unspecified), the “normalized SmoIP GFP fluorescence” value is -1.88%. In the case of `CCNC(=O)c1noc(-c2cc(C(C)C)c(O)cc2O)c1-c1ccc(CN2CCOCC2)cc1`, the “normalized SmoIP GFP fluorescence” value came to 32.9%. For the compound `OC[C@H]1O[C@@H](c2ccc(Cl)c(Cc3ccc(O[C@H]4CCOC4)cc3)c2)[C@H](O)[C@@H](O)[C@@H]1O`, the “normalized SmoIP GFP fluorescence” value was -7.78%. For the compound `CCOC(=O)Nc1cc(-c2ccc(C)c(NS(C)(=O)=O)c2)nn2c(C)nnc12` [bromosporine], the “normalized SmoIP GFP fluorescence” value was found to be 49.9%. `CCOC(=O)N1CCC(=C2c3ccc(Cl)cc3CCc3cccnc32)CC1` [Loratadine]: the “normalized SmoIP GFP fluorescence” value came to 11%.

In the case of `CN(C)CCc1c[nH]c2ccc(Cn3cncn3)cc12` [Rizatriptan-Benzoate(Maxalt)], the “normalized SmoIP GFP fluorescence” value was -0.265%. Regarding `COc1ccc2cc(-c3nc(-c4ccc([S+](C)[O-])cc4)[nH]c3-c3ccncc3)ccc2c1` (stereo unspecified) [Tie2-kinase-inhibitor], the “normalized SmoIP GFP fluorescence” value was 21.9%.

For `N#C/C(=C\c1ccc(O)c(O)c1)C(=O)NCc1ccccc1`, the “normalized SmoIP GFP fluorescence” value came to 9.54%. For the compound `CS(=O)(=O)c1ccc(C(=O)Nc2ccc(Cl)c(-c3ccccn3)c2)c(Cl)c1`, the “normalized SmoIP GFP fluorescence” value was 36.8%. `C=CC[N+]1([C@H]2C[C@H]3[C@@H]4CC[C@H]5C[C@H](O)[C@@H](N6CCOCC6)C[C@]5(C)[C@H]4CC[C@]3(C)[C@H]2OC(C)=O)CCCC1` [Rocuronium-bromide]: the “normalized SmoIP GFP fluorescence” value stood at 10.2%. Consider `CC(C)C[C@H](NC(=O)[C@@H](NC(=O)c1cccc(-c2ccccc2)n1)[C@@H](C)O)B(O)O`, for which the “normalized SmoIP GFP fluorescence” value came out at 64.4%. For the compound `COc1c(C)c2c(c(O)c1C/C=C(\C)CCC(=O)OCCN1CCOCC1)C(=O)OC2` [Mycophenolate-mofetil-(CellCept)], the “normalized SmoIP GFP fluorescence” value is 5.98%.

Turning to `N=C(N)Nc1ccc(C(=O)Oc2ccc3cc(C(=N)N)ccc3c2)cc1` [Nafamostat-mesylate], the “normalized SmoIP GFP fluorescence” value was determined as 16.2%. With `COc1ccccc1OCC(O)CN1CCN(CC(=O)Nc2c(C)cccc2C)CC1` (stereo unspecified) [Ranolazine-dihydrochloride], the “normalized SmoIP GFP fluorescence” value was 2.97%. Consider `C[C@]12CC[C@@H]3c4ccc(O)cc4CC[C@H]3[C@@H]1CCC2=O` [Estrone], for which the “normalized SmoIP GFP fluorescence” value came to 5.12%. Take `COc1cc(Nc2ncc(F)c(Nc3ccc4c(n3)NC(=O)C(C)(C)O4)n2)cc(OC)c1OC` [R406(free-base)]: the “normalized SmoIP GFP fluorescence” value amounted to 9.32%. As for `COc1ccc(-c2nc(N3CCOCC3)c3sc(CN(C)c4ncc(C(=O)NO)cn4)cc3n2)cn1` [cudc-907], the “normalized SmoIP GFP fluorescence” value is 82.3%. Turning to `O=C(Nc1ccc(OC(F)(F)F)cc1)c1sccc1NCc1ccnc2ccccc12`, the “normalized SmoIP GFP fluorescence” value amounted to 9.86%. With `NC(=O)c1cn(Cc2c(F)cccc2F)nn1` [Rufinamide], the “normalized SmoIP GFP fluorescence” value was 1.89%. For `COc1cc2nccc(Oc3ccc(NC(=O)C4(C(=O)Nc5ccc(F)cc5)CC4)cc3)c2cc1OC`, the “normalized SmoIP GFP fluorescence” value came out at 3.51%.

The values above are taken from the supplement of paper PMC5662767.
